Measurements reported in PubChem BioAssay (NCI).
The panel holds about 83,000 compounds, 20% with a hit somewhere; the sample as a whole holds those more often.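 Percent growth is the endpoint: 0 to 100 indicates growth inhibition (40 means 60% inhibition), 0 means no net growth, and negative values indicate cell death.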 Unmarked numbers belong to inactive results. Calls of active or inactive are those of the source. How the source made its calls: active means growth percent below 10; inactive means the rest.

Each molecule was assayed on MDA-MB-468 breast (assay: NCI-60 one-dose screen, 48 h (100 = growth as untreated, 0 = no growth, -100 = all killed)). Conditions: 10 µM unless noted.
`COc1ccc(C(=O)C(C)Br)cc1OC` (centres undefined) was tested, and the growth was 77.6%. With `C[C@]12CCc3nc(Nc4ccc(O)cc4)sc3C1=CC[C@@H]1[C@@H]2CC[C@]2(C)/C(=N/NC(N)=S)CC[C@@H]12` the growth was -58.2% (active). In the case of `COc1cc(-c2cc(-c3nc4ccccc4[nH]3)[nH]n2)cc(OC)c1OC`, the growth is reported as 14.7%. For `OCc1cnccc1NCCCOc1ccccc1`, the growth was 94.4%. `COc1ccc(C(=O)/C=C/c2cn(Cc3ccc(Cl)cc3)c3ccccc23)cc1` was tested, and the growth was -28.2% (active). For `CC1=C(C)C(=O)C(Nc2ccc(C)cc2)=C(Br)C1=O`, the growth was -4.77% (active). `COc1ccc(Cn2c(Br)c3c(c2-c2cc(OC)c(OC)c(OC)c2)CCc2sc(N)nc2-3)cc1` was tested, and the growth was 16.3%. `O=C1c2ccccc2C(=O)c2c1ccc(C(=O)O)c2[N+](=O)[O-]` gave a growth of 119%. Molecule `COc1ccc(-c2nn(-c3ccc(NC(=O)c4cc(C(F)(F)F)cc(C(F)(F)F)c4)cc3)cc2-c2ccncc2)cc1Cl` has a growth of 77.1%. Molecule `O=C(O)CSCSCC(=O)O` has a growth of 91.2%. With `Nc1ccc(C2=NN(C(=O)c3cc(-c4ccc(Cl)cc4)nc4ccccc34)C(c3ccc(Cl)cc3)C2)cc1` (centres undefined) the growth was 7.85% (active). In the case of `N=c1c2c(=N)n3c(nc2nc2n1-c1ccccc1Sc1ccccc1-2)sc1cc(Cl)ccc13`, the growth is reported as -11.8% (active). For `O=C(Nc1cccc(Cl)c1)c1cc([N+](=O)[O-])ccc1O`, the growth was 31.3%. `COc1cc2ncnc(Nc3cccc(Cl)c3F)c2cc1OC(=O)N1CCN(C)C[C@H]1C` was tested, and the growth was -10.7% (active). Work on `C=CCC(=O)N[C@H](/C=C/C(=O)O)Cc1ccc(-c2cc(Cl)cc(Cl)c2)cc1` yielded a growth of 101%. Work on `O=C(/C=C/c1ccccc1)c1ccccc1` yielded a growth of 74.8%. With `O=C(CN1CCN(c2cc3c(cc2F)c(=O)c(C(=O)O)cn3C2CC2)CC1)Nc1nc(-c2ccccc2)cs1` the growth was 37.4%. With `COc1ccc(N=Nc2ccc(O)c(=O)cc2)cc1` the growth was -31.9% (active). Molecule `CCC(C)C1NC(=O)C(CCNCS(=O)(=O)O)NC(=O)C(NC(=O)C(CCNCS(=O)(=O)O)NC(=O)C(NC(=O)C(CCNCS(=O)(=O)O)NC(=O)CCCCC(C)C)C(C)O)CCNC(=O)C(C(C)O)NC(=O)C(CCNCS(=O)(=O)O)NC(=O)C(CCNCS(=O)(=O)O)NC(=O)C(C(C)CC)NC1=O` (centres undefined) has a growth of 16%. In the case of `Cc1ccc(S(=O)(=O)c2nc(-c3ccccc3)oc2S(C)(=O)=O)cc1`, the growth is reported as -59.3% (active). In the case of `CCCCCCCCCCCCCCCCC(Br)C(=O)O` (centres undefined), the growth is reported as 96%. In the case of `COc1cccc(C(=O)NNc2nc(Cl)nc(N3CCN(C(c4ccccc4)c4ccccc4)CC3)n2)c1`, the growth is reported as -17.1% (active). With `CC(=O)c1nn(-c2ccc(C)cc2)cc1C(=O)c1cc2c(ccc3ccccc32)oc1=O` the growth was 118%. Molecule `O=C1NC(=S)NC(=O)C1CC(=O)n1c(-c2ccccc2)nc2ccccc21` has a growth of 105%. Work on `O=C(CSc1nc2c(n1Nc1ccccc1)-c1ccccc1SC2)Nc1nccs1` yielded a growth of 104%. `Cc1nn(-c2cc(=O)[nH]c3ccccc23)c(N)c1C#N` gave a growth of 110%. Molecule `Cc1ccc(C)n1-c1ccsc1C(=O)NNC(=O)C(Cl)Cl` has a growth of 103%. Work on `N#Cc1ncc(-c2ccc(F)c(F)c2F)c(NC2CCCCCC2)n1` yielded a growth of 86.1%. Work on `COc1ccc(-c2c3c(nn2-c2ccc(N)cc2)CCc2cnoc2-3)cc1OC` yielded a growth of 92.8%. In the case of `Clc1cccc(Nc2ncnc3ccc(-c4cncc(-n5cnnn5)c4)cc23)c1`, the growth is reported as -31.6% (active). With `CC(=O)/C(=C/c1ccc([N+](=O)[O-])cc1)C(=O)c1ccccc1` the growth was 114%. Molecule `COc1ccc(CNc2ccc3nc(CCC4CCCCC4)[nH]c3c2)cc1` has a growth of 39.1%. `Cc1oc(-c2ccc(Cl)cc2)nc1C1=NN(C(=O)c2ccncc2)C(c2ccccc2)C1` (centres undefined) was tested, and the growth was 108%. `O=C1Nc2c(ccc(Cl)c2Cl)/C1=C/c1ccc(F)cc1` gave a growth of 51.9%. Work on `O=C(CSCC(=O)N/N=C/c1ccccc1O)N/N=C\c1ccccc1O` yielded a growth of 15.6%. With `O=C1c2c(c3c4cccnc4[nH]c3c3ccc4ccccc4c23)C(=O)N1CCN1CCOCC1` the growth was 62.8%. For `Cc1ccc(Cl)cc1NC(=O)N(C)CCO`, the growth was 132%. In the case of `CCn1c(Cc2ccccc2Nc2c(Cl)cccc2Cl)nnc1SCC(=O)NN1C(=O)/C(=C/c2cc(OC)c(O)c(OC)c2)SC1=S`, the growth is reported as -2.96% (active). In the case of `CSc1nc(=O)n(Cc2ccc(Cl)cc2)c(=O)[nH]1`, the growth is reported as 121%.
